# Laboratory results taken from the supplement of paper PMC11417369.
# ± gives the standard deviation of the averaged measurements. Whole data set: some 25,000 sequences, median “ln(normalized median fluorescence intensity)” near 10, cut for the highest 2% near 12. Shown is part of a subset that was picked to be rich in the highest values.
# Tested on: PfAP2-G AP2 domain (GST-tagged)
# Assay: gcPBM binding intensity (ln(normalized median fluorescence intensity)); higher = stronger DNA binding
# Outline: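 The binding buffer was 1× PBS containing 1% milk, 0.2 mg/ml BSA, 0.5% salmon testes DNA and 0.03% Triton X-100. In it, GST-tagged P. falciparum DNA-binding domains expressed in E. coli were applied for 1 h to an Agilent 4 × 180k array of primer-extended double-stranded 36-bp intergenic genomic probes plus negative controls. Binding intensity, read with Alexa488 anti-GST antibody and a 488 nm scan, is the highest Masliner-normalised natural-log median intensity across replicate spots of either probe orientation.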
row,Sequence,gcPBM binding intensity (ln)
1,AAAAAAAATTAGGAAACATGCATGTCCCGATAAATA [TGCATGCA_site149],10.28 ± 0.049
2,TTTATTTATTACTAAAGTACTAAATCATATTATTAT [XGTACX_site2574],10.6 ± 0.54
3,TTGTTAATATATATATGTACTTATTTATTTATTTAT [XGTACX_site2274],11.4 ± 0.93
4,GCCATAAAGATATATACACACATAAAAAAAAGTTAT [CACACA_site6674],10.1 ± 0.16
5,TATATATAAGAAAAAAGTACAGATATATATATATTC [XGTACX_site4788],11.6 ± 1.1
6,ACGTATGTATATTACACACATACATATTATTCACTA [CACACA_site204],10.1 ± 0.16
7,GCTATTTATTTATATTGTACTTTTTTTTTTTTTTTT [XGTACX_site3624],11.7 ± 1.1
8,TTTTTTCTTTTTATGTGTACTTATTTTATTTAATAA [XGTACX_site1080],11.7 ± 1.1
9,TGTTTCTAAAAAAAAGGTACACATATATATAATATA [XGTACX_site3217],11.4 ± 0.93
10,TATATAAAAAGTAATTGTACATATATATATATATAT [XGTACX_site7953],10.9 ± 0.68
11,TTAAGATGCATAAATACATGCAAAGTAAATAATTCT [TGCATGCA_site517],9.88 ± 0.014
12,TATATAAAGCATTGTAGTACTACCAATATTTTTTTT [XGTACX_site3523],11.6 ± 1
13,ATATAGAACACCTGTGCATGCAAGTGCTAAAAAATT [TGCATGCA_site213],10.2 ± 0.2
14,ACTACTCCATTAAGTAGTACACAAAAAAAAAAAATA [XGTACX_site7031],11.8 ± 1.1
15,ACATATGACTATAATACACACTTGTATTATTAATAT [CACACA_site6951],9.98 ± 0.13
16,CATATGCGTCTTGCCTTGCACACTTTTATGAAAAAA [CACACA_site2055],10.4 ± 0.26
17,ATTATGATTTTATAGAACTGAACATTTACATTAAAT [GTGCAC_negctrl_site192],9.855 ± 0.064
18,TTTTTTTTTTTTATTTGTACACATTTTCATATTTTT [XGTACX_site4406],11.3 ± 0.98
19,TTCTATATATATATAGACAAACGATAAAATAAAAAA [GTGCAC_negctrl_site142],10.1 ± 0.23
20,CTTTATAATATTTGTTGTACACAAATATAACATATT [XGTACX_site709],11.6 ± 1.1
21,TTTCTTTTTGTTCGTGTACACACATGAAATTTATAA [CACACA_site8466],11.6 ± 0.86
22,AATAGTAAAAATCACTGTACGTTTATTTTTAAAATG [XGTACX_site1035],11.7 ± 0.91
23,TAAATTTAAAATGACACACACTAAAATTATTTAAGT [CACACA_site4816],10.05 ± 0.021

row,Sequence,gcPBM binding intensity (ln)
1,ATATGATTAATTAAGTGTACGTATTTATAATTATAA [XGTACX_site5783],11.7 ± 1
2,ATAAATAATATAAATACACACTAAAAAAGATATATA [CACACA_site6397],10.01 ± 0.014
3,AAAAAAAAAAAAATACGTACACAAAAAATTGCAAAG [XGTACX_site5663],11.6 ± 0.81
4,TAATTCTTTATTTTTCGTACGTAAAACAAAAAATAT [XGTACX_site862],11.1 ± 0.79
5,ATAAACATCGGTAGTACACACATTCATGTACTTGAT [CACACA_site3037],11.8 ± 1
6,TTAAAAATGATTGAATGTACAGATTAATATAATTTT [XGTACX_site7394],10.7 ± 0.28
7,ATAATAAATAAATAATGTACATATGAAAGAATAAAT [XGTACX_site8355],11.1 ± 0.49
8,TAAACAGATATATTTTGTACATATTGTATATTTTGT [XGTACX_site713],10.6 ± 0.28
9,TATATACAATATAGGTGTACATTTTTTTATCTATTT [XGTACX_site8431],11.3 ± 0.69
10,TATTATATATATAGGTGTACGCATTTGTCCTTTATA [XGTACX_site1385],11.7 ± 1.1
11,TATTTAAATTAATATTGTACATATATTTATAATATA [XGTACX_site6109],11.1 ± 0.71
12,AAGGTGGGAAAAAATAGTACACAACAAAAATGTATG [XGTACX_site8741],11.7 ± 1
13,ATATATATATATATATGTACTTAATATTTCTTATTT [XGTACX_site6206],11 ± 0.76
14,TCACATATATATTAATGTACATATATTTTTTATGTA [XGTACX_site5125],11.2 ± 0.54
15,ATTAAAAAAATATACGCACACAAAATGTAATAACAA [CACACA_site2439],10.4 ± 0.21
16,GCGTAATCTATTTGCACACTTATTTGTTCTTAAAAA [CACACA_site672],10.2 ± 0.14
17,GTTCCATATATTACATGTACATATTTTTACATTTAA [XGTACX_site660],11.2 ± 0.72
18,TATATCTGTTTATATTGTACACATATATATATATAT [XGTACX_site714],11.4 ± 0.93
19,TATATTAAAAAAGAGGTGCATTCGTAAGAGGTTAAA [GTGCAC_site9720],10.05 ± 0.064
20,TCTTTTTAATTTATATGTACTTATATTAATTATAAG [XGTACX_site7524],11.4 ± 0.97
21,TATATATATATATATGTACACACATATATACCTTTC [CACACA_site8854],11.3 ± 0.71
22,ATTAACACATTTAAGTGTACATATATAAATATATAT [XGTACX_site7098],11.4 ± 0.83
23,TTTATTTTTCATTGGGGTACACAAGTTTATTTTTGA [XGTACX_site4262],11.7 ± 0.86

row,Sequence,gcPBM binding intensity (ln)
1,ATAATAAATTATTATGTACACACATAATAGTATATA [CACACA_site8538],11.3 ± 0.88
2,CCTCCCATTTTTACACGTACACATTTAAAATAGACT [XGTACX_site5640],11.7 ± 1.1
3,TATATGCATAATAACTGTACACAAATTGGGGTTGAT [XGTACX_site459],11.6 ± 0.63
4,TATATATATATATGTTGTACAAAAATGTAAAATATA [XGTACX_site7761],11.1 ± 0.57
5,TGTTAATAAAGGTGTACACAAAATAAAAAAAATTAT [CACACA_site4288],11.7 ± 0.92
6,CACATATATACACATACACACACACCCATACACCCA [CACACA_site8505],10.5 ± 0.39
7,CAACACTTTCAAAAATGTACGTACAAATGTATTTTA [XGTACX_site6713],11.7 ± 0.76
8,TATTATATATATAACTGTACGTTTATAATATAAAAA [XGTACX_site3778],11.4 ± 1.1
9,CCAATGAGGATATATACACACATACATTAAAAAAAT [CACACA_site5090],10 ± 0.17
10,TTAGTATATTTTTCCTGTACGTACTCAGATACAAAT [XGTACX_site7397],11.7 ± 0.91
11,ATTTCTAGTTTAAGATGTACTTTAATAAAAATTATT [XGTACX_site4820],11 ± 0.77
12,ATATTTTTTTTTTCGTGTACGCATAAATATATCTAA [XGTACX_site3360],11.6 ± 0.95
13,GTGTAGGCAAAAAGTTGTACGCCTAAAATCTATATA [XGTACX_site8912],11.7 ± 1.1
14,ATAATTATAAAATAAACACACATATATATTTATATG [CACACA_site440],9.98 ± 0.16
15,AAATTATTTCCGTGTACACATAAATATATATTTTAT [CACACA_site5121],11.8 ± 0.83
16,TTAAAAATATTATGTACACACATTTTAGATATTTGT [CACACA_site1846],11.6 ± 0.77
17,ATATGCCTAATAAAATGTACGTTTGTTTTATTTATT [XGTACX_site3833],11 ± 0.49
18,TAAAAATGATCAAAGGGTACAGTATTAATTAAAAAA [XGTACX_site1079],11.3 ± 0.93
19,GACATTTGTGAGCTTGAGCCGTCAAACCACTAAATA [CACACA_negctrl_site552],9.99 ± 0.028
20,TTACAAATAATTTGTTGTACGCTTTTTTTCTTTTTT [XGTACX_site7199],11.7 ± 1.1
21,TTATATATTTTATTATTTATAATCTTTTTTTTATTT [CACACA_negctrl_site112],9.585 ± 0.049
22,TTTTTTTTTTTAAAATGTACACGTAATTACATATAT [XGTACX_site752],11.4 ± 0.95
23,TGATAACCAAAAAGGGGTACATACACAAAAAAATAC [XGTACX_site1254],11.7 ± 0.91

row,Sequence,gcPBM binding intensity (ln)
1,GTTTATTTTTTCATTTGTACACATAAATAAATATAT [XGTACX_site7752],11.5 ± 0.75
2,ATATGTTCCGAAGGTTGTACACACATAGAAATATAC [XGTACX_site8227],11.6 ± 1
3,TATAAAATTATGTGTACACAAATATAACTTTTCTTT [CACACA_site5554],11.7 ± 0.95
4,TTATACATATTTATATGTACGTAATATAATATTAAT [XGTACX_site6520],11.3 ± 0.91
5,AAAAAAATAAAATATATATATATATATATATATATA [GTGCAC_negctrl_site706],9.96 ± 0.89
6,TTTAAAGTAATAAAGTGTACAAAAATAAATTCAGCT [XGTACX_site8651],11.2 ± 0.67
7,AATTAATAAGAAAGGTGTACAGAAAAAAAAAAATAT [XGTACX_site2106],11.5 ± 0.8
8,TAAAAATATATGTATACACACATATATATATATATA [CACACA_site3951],10 ± 0.38
9,AAAATAATGTTTATATGTACATATATATATATATAT [XGTACX_site8815],11 ± 0.57
10,AAAATAATAAAAAACTGTACGAATTAAAAATTAACA [XGTACX_site8454],11.1 ± 0.8
11,ATAAATAATTGTAGTTGTACATGATATTTTTATTAC [XGTACX_site550],11.1 ± 0.63
12,GAGGTCTTTTTTAATGTGCACATATATATATATATA,10.7 ± 0.51
13,TTACAATAAATTATAGTGCAATATTTTATTTAATAT,9.9 ± 0.26
14,TTCCCCCCCAGACACACACACACATACATACCACAT [CACACA_site2305],11.8 ± 0.84
15,TAAAAATATAAATTTTGTACGTAAAAAATGGTTCTT [XGTACX_site1506],11.5 ± 0.93
16,AAAATAAACCCAGACACACTCATTAAAAAATATCAT [CACACA_site5903],9.95 ± 0.099
17,ATATTTATATATAGTAGTACTTTCAATAATTTAAAT [XGTACX_site7276],11.4 ± 0.84
18,GTAATTTTAAAGAAAAGTACACATTTATTAATTATT [XGTACX_site4468],11.5 ± 1.2
19,TTTTTAATTTTTTTTAAACACACACCGTACATTCAA [CACACA_site7925],10.8 ± 0.61
20,TAATATTTATAAAATAGTACACAGAAAAAGCATTTT [XGTACX_site8948],11.4 ± 0.88
21,ACATATATATATATATATATATATATATTTATTTAT [CACACA_negctrl_site734],10.2 ± 0.39
22,TTAAGTATTTTACGTACACACTTATAAATGTACAGG [CACACA_site6012],11.7 ± 0.93
